Results from the supplement of paper PMC10849652.
Targets with a hit are over-represented here; the source holds about 8,800 in all. About 0.5% of all pairs of compound and target were hits. Values without a mark were called inactive.

How the values were obtained:
Experiment in all cases: log2 fold change, soluble protein after heating vs DMSO (PISA); higher = thermal stabilisation; K562 lysate, 10 uM; active = over 0.2 and 3.5 SD of the protein, either way, in both replicates (recomputed)
[1] = compound: NCC(=O)Nc1ccc(-n2nc(C(F)(F)F)cc2-c2ccc3c(ccc4ccccc43)c2)cc1
Outline: (§1)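 K562 pellets were dounce-homogenised in PBS pH 7.4 containing 1 mM MgCl2, and the crude extract, at 1 mg/mL protein, was exposed to 10 μM compound for 30 min. Aliquots were heated for 3 min across 48°C-58°C, pooled, brought to 0.5% NP-40 at 4°C and spun at 21,000xg for 90 min, with the supernatant taken as soluble protein. TMTpro 16plex LC-MS/MS with equalised channel sums quantified that protein. Values are log-two fold changes in thermal stability relative to solvent controls, taken from duplicates.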

vorinostat = compound: O=C(CCCCCCC(=O)Nc1ccccc1)NO [vorinostat]
Outline: as §1

silmitasertib = compound: O=C(O)c1ccc2c(c1)nc(Nc1cccc(Cl)c1)c1ccncc12 [silmitasertib]
Outline: as §1

[2] = compound: O=C1NC(=O)C(c2cnc3ccccn23)=C1c1cn2c3c(cc(F)cc13)CN(C(=O)N1CCCCC1)CC2
Outline: as §1

entospletinib = compound: c1cn2cc(-c3ccc4cn[nH]c4c3)nc(Nc3ccc(N4CCOCC4)cc3)c2n1 [entospletinib]
Outline: as §1

Chain of UniProt Q8TB52 (Q8TB52 whole entry, looked up): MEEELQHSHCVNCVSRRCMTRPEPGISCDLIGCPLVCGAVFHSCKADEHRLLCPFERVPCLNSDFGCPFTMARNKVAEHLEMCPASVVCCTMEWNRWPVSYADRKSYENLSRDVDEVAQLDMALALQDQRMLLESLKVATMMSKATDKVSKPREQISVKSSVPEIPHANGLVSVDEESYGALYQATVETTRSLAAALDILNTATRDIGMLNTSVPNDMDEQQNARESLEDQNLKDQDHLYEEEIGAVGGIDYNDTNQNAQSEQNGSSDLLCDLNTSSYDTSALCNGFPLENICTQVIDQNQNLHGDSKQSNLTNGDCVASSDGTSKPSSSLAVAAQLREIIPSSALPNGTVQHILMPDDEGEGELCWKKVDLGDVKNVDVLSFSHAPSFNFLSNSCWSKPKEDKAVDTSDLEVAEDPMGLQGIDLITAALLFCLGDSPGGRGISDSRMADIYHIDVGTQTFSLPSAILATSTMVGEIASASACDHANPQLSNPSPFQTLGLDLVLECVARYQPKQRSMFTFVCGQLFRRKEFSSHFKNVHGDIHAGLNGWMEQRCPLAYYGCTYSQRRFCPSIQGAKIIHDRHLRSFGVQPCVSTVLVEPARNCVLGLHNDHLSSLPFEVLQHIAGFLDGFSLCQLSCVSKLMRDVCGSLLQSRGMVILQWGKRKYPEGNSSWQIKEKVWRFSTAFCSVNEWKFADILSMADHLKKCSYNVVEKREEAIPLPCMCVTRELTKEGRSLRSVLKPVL
Chain of UniProt P06733 (P06733 whole entry, looked up): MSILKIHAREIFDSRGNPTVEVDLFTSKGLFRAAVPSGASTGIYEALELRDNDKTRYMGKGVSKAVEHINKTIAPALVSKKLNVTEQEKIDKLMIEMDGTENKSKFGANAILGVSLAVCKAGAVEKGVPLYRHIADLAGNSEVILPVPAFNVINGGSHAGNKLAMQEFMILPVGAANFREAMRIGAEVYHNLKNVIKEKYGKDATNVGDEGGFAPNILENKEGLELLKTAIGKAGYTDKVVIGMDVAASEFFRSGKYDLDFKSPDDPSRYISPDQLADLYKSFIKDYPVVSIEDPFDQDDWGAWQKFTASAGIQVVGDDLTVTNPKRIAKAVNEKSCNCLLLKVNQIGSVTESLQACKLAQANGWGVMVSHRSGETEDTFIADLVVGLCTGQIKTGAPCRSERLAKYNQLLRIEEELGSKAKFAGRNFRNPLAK
Chain of UniProt P48507 (P48507 whole entry, looked up): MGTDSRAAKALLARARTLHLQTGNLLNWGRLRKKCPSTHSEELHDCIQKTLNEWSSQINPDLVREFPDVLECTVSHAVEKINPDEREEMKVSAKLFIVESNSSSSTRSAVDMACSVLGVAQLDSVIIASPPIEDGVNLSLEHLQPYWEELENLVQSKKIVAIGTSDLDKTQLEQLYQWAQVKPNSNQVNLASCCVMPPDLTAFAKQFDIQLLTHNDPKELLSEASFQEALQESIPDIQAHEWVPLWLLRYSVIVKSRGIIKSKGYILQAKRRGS
Chain of UniProt P06241 (P06241 whole entry, looked up): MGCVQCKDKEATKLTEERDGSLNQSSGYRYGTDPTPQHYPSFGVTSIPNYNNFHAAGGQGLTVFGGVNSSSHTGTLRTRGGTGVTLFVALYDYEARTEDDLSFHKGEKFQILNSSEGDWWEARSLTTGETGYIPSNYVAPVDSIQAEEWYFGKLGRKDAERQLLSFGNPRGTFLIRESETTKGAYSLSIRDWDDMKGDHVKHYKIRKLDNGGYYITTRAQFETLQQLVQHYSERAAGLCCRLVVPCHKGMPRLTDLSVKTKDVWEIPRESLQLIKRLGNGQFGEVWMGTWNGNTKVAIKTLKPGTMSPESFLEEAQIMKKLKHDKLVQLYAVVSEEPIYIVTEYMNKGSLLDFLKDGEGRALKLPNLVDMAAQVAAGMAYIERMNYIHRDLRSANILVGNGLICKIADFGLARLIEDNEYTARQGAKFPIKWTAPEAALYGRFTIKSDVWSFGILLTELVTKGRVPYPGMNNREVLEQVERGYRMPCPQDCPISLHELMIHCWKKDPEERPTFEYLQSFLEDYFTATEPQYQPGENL
Chain of UniProt O75521 (O75521 whole entry, looked up): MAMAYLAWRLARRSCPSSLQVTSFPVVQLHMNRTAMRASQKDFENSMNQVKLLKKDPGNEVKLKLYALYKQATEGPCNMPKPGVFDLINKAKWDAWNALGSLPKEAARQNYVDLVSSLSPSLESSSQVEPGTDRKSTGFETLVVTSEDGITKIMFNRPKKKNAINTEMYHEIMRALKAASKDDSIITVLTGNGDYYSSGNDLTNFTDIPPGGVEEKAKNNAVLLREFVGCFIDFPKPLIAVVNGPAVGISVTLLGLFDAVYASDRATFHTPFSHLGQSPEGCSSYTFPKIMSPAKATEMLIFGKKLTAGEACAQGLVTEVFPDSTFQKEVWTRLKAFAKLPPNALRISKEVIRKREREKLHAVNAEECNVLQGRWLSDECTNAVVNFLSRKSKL
Chain of UniProt Q9NYY8 (Q9NYY8 whole entry, looked up): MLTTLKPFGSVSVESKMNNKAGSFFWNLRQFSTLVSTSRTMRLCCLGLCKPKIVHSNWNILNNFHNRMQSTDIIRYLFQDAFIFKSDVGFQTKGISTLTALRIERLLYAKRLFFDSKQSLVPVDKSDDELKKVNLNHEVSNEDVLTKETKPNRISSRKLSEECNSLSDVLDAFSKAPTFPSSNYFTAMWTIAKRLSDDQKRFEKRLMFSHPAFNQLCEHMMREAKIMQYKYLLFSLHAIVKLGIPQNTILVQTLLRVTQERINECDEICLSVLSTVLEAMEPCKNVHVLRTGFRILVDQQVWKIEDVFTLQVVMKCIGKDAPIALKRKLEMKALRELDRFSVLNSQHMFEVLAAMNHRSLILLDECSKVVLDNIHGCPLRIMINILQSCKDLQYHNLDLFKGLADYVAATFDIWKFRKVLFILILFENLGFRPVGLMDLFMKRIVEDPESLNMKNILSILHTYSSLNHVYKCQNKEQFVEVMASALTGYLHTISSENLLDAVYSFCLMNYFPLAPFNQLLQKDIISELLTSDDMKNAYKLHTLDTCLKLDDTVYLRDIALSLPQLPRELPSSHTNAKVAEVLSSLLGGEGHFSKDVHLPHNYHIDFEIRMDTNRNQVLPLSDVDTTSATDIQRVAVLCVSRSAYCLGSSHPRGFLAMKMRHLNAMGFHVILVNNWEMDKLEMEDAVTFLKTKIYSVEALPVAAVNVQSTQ
Chain of UniProt Q96RT1 (Q96RT1 whole entry, looked up): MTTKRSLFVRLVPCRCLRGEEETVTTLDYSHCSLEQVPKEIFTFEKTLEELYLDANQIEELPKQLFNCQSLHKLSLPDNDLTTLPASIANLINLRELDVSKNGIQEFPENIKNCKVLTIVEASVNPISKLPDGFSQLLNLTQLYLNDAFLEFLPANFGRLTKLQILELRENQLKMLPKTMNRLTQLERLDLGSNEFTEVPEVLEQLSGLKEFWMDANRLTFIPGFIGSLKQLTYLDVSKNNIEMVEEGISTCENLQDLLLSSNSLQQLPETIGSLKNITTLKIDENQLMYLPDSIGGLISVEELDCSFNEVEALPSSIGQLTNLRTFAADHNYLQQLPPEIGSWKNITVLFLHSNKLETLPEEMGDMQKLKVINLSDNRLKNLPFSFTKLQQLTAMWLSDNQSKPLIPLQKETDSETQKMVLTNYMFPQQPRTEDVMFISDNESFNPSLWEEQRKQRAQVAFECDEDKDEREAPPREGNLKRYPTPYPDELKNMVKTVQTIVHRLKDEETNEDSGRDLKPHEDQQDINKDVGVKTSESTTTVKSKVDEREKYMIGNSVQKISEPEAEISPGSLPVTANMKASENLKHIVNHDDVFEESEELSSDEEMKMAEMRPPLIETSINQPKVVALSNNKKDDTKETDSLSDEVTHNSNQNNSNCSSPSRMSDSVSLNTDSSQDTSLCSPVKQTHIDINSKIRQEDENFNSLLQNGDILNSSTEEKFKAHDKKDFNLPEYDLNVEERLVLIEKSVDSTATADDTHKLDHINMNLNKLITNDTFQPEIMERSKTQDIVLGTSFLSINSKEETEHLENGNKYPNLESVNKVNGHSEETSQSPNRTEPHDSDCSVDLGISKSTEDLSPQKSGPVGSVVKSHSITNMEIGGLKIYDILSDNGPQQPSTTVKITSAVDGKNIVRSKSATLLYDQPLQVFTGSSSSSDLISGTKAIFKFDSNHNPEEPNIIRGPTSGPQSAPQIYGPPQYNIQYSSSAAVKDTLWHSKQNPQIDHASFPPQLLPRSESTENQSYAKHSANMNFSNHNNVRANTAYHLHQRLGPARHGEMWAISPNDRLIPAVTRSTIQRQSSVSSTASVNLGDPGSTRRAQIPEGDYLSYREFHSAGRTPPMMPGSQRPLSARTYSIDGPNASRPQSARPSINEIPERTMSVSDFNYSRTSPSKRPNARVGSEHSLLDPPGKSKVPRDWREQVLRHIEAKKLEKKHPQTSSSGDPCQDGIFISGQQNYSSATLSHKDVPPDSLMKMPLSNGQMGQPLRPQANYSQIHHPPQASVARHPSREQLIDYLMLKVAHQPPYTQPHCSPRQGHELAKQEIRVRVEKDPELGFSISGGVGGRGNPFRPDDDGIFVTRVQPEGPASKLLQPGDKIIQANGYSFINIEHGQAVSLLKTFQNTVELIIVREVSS
Chain of UniProt O75477 (O75477 whole entry, looked up): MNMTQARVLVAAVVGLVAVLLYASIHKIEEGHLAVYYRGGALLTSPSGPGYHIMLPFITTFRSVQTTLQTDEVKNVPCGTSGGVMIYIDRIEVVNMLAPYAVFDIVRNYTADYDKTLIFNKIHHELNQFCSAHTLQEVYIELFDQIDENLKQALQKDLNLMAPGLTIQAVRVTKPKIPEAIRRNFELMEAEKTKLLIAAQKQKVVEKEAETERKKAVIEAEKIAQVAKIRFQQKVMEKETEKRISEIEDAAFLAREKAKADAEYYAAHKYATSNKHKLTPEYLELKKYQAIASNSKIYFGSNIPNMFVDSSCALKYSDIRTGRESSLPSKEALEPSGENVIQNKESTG
Chain of UniProt P41567 (P41567 whole entry, looked up): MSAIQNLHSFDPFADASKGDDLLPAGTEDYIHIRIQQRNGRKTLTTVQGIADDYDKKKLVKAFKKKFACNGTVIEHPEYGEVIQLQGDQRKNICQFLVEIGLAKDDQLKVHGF

Row | Target | log2 fold change [1] | log2 fold change (vorinostat) | log2 fold change (silmitasertib) | log2 fold change [2] | log2 fold change (entospletinib)
1 | FOXK1 (UniProt P85037) | 0.022 | -0.414 (active) | -0.026 | -0.048 | 0.038
2 | FREM2 (UniProt Q5SZK8) | 0.094 | 0.048 | 0.085 | -0.11 | -0.003
3 | FBRSL1, A0A3B3IRR3 | 0.043 | 0.142 | -0.013 | 0.069 | -0.087
4 | FTL (UniProt P02792) | -0.064 | 0.018 | 0.057 | 0.011 | -0.151
5 | FADS1, A0A0A0MR51 | 0.054 | 0.093 | -0.003 | -0.046 | -0.028
6 | GAPVD1 isoform 6 (UniProt Q14C86) | -0.033 | -0.292 (active) | 0.04 | -0.001 | -0.002
7 | FAU (UniProt E9PR30) | 0.006 | 0.212 (active) | 0.047 | -0.006 | 0.016
8 | FXR2 (UniProt P51116) | 0.033 | -0.25 (active) | -0.039 | -0.022 | -0.064
9 | EDARADD (UniProt Q8WWZ3) | 0.022 | -0.168 | 0.02 | -0.05 | -0.057
10 | FAM98A (UniProt Q8NCA5) | 0.027 | -0.558 (active) | 0.005 | 0.01 | 0.006
11 | FBXO9 (UniProt Q9UK97) | -0.154 | -0.135 | 0.009 | -0.046 | -0.188
12 | FAM118B (UniProt Q9BPY3) | 0 | -0.273 (active) | 0.018 | 0 | -0.005
13 | DST (UniProt Q03001) | 0.262 | -0.035 | -0.02 | 0.01 | -0.03
14 | ENO1 isoform 2 (UniProt P06733) | -0.008 | 0.099 | 0.045 | 0.005 | -0.05
15 | EED, A0A5F9ZI63 | -0.022 | -0.227 (active) | 0.043 | -0.018 | 0.009
16 | ETFRF1 (UniProt Q6IPR1) | 0.03 | 0.24 (active) | -0.043 | 0.051 | –
17 | GEMIN2 (UniProt O14893) | 0.003 | -0.425 (active) | 0.002 | 0.04 | -0.005
18 | FOXJ3 (UniProt Q9UPW0) | -0.016 | -0.24 (active) | 0.114 | 0.019 | 0.022
19 | ESYT2 (UniProt H7BXI1) | -0.041 | 0.243 (active) | -0.002 | -0.002 | 0.019
20 | FIGNL1 (UniProt Q6PIW4) | -0.016 | -0.484 (active) | 0.045 | 0 | 0.05
21 | ERBIN isoform 8 (UniProt Q96RT1) | -0.016 | -0.008 | -0.001 | -0.017 | -0.002
22 | FHOD1 (UniProt Q9Y613) | -0.018 | -0.47 (active) | 0.008 | -0.02 | -0.002
23 | ETHE1 (UniProt O95571) | -0.01 | -0.113 | 0.009 | 0 | -0.02
24 | EIF1 (UniProt P41567) | -0.032 | 0.12 | -0.024 | 0.036 | 0.028
25 | FAM204A (UniProt Q9H8W3) | -0.057 | -0.211 | -0.095 | 0.044 | –
26 | DTL (UniProt Q9NZJ0) | -0.011 | -0.165 | -0.042 | 0.052 | –
27 | FYN (UniProt P06241) | -0.047 | 0.091 | -0.001 | -0.027 | 0.156

Row | Target | log2 fold change [1] | log2 fold change (vorinostat) | log2 fold change (silmitasertib) | log2 fold change [2] | log2 fold change (entospletinib)
28 | EMC7 (UniProt Q9NPA0) | 0.015 | 0.085 | -0.007 | -0.018 | -0.023
29 | EWSR1 isoform 5 (UniProt Q01844) | 0.027 | 0.036 | -0.034 | 0.006 | 0.014
30 | ERLIN2 (UniProt O94905) | -0.012 | 0.032 | 0.019 | -0.005 | 0.016
31 | EBP (UniProt Q15125) | 0.134 | 0.1 | -0.033 | 0.097 | 0.013
32 | ENSA isoform 3 (UniProt O43768) | -0.029 | 0.144 | -0.019 | 0.003 | -0.014
33 | EXOC6 (UniProt Q8TAG9) | -0.074 | -0.301 (active) | 0.057 | -0.006 | 0.021
34 | ECI2 (UniProt O75521) | 0.08 | 0.146 | 0.022 | 0.284 (active) | -0.033
35 | DYNC1I2 isoform 2 (UniProt Q13409) | 0.138 | 0.07 | 0.008 | 0.054 | 0.039
36 | ERCC4 (UniProt Q92889) | 0.026 | -0.241 (active) | 0.002 | -0.065 | 0.021
37 | GCLM (UniProt P48507) | 0.007 | -0.277 (active) | -0.013 | 0.032 | 0.021
38 | FUBP3 (UniProt Q96I24) | -0.001 | -0.325 (active) | -0.032 | 0.047 | -0.065
39 | FBXO22 (UniProt Q8NEZ5) | 0.014 | -0.477 (active) | -0.022 | -0.018 | 0.014
40 | ESPL1 (UniProt Q14674) | 0.027 | -0.21 | 0.098 | 0.057 | -0.066
41 | FASTKD2 (UniProt Q9NYY8) | 0.008 | -0.524 (active) | 0.044 | 0.025 | 0.013
42 | FARSA (UniProt Q9Y285) | -0.025 | 0.381 (active) | 0.007 | -0.006 | 0.003
43 | FBXO30 (UniProt Q8TB52) | -0.01 | -0.316 (active) | 0.042 | -0.019 | 0.013
44 | EIF2AK2 (UniProt P19525) | 0.021 | -0.415 (active) | 0.038 | -0.017 | 0.068
45 | EXOC4 (UniProt Q96A65) | 0.009 | -0.389 (active) | 0.041 | -0.022 | -0.006
46 | FADS3 (UniProt Q9Y5Q0) | 0.21 | 0.247 | -0.126 | 0.004 | -0.185
47 | ELAVL1 isoform 2 (UniProt Q15717) | 0.042 | -0.326 (active) | 0.059 | -0.051 | 0
48 | FAM114A2 (UniProt Q9NRY5) | -0.056 | 0.262 | -0.015 | -0.034 | 0
49 | GAPDH (UniProt P04406) | 0 | 0.309 (active) | -0.033 | 0.014 | 0.003
50 | EXOC5 (UniProt O00471) | 0.036 | -0.293 (active) | 0.036 | 0.002 | 0.025
51 | EIF3I (UniProt Q13347) | 0.022 | -0.316 (active) | 0.061 | -0.005 | 0.005
52 | ENO1, A0A2R8YEM5 | -0.032 | 0.119 | -0.005 | 0.017 | 0.04
53 | ERLIN1 (UniProt O75477) | -0.07 | 0.063 | 0.064 | 0.03 | 0.023
54 | EEF1A1P5 (UniProt Q5VTE0) | 0.04 | -0.311 (active) | -0.017 | 0.005 | 0.033
